# Measurements as given in PubChem BioAssay (NCI).
# This is part of a sample that, as a whole, favours compounds with a hit. Of some 79,000 tested, about 15% had one in any assay. Values without a mark were called inactive. The source made the active and inactive calls. Rule as the data show it: active = growth inhibition above about 70%; inactive = the rest.
# Columns and labels:
# [1] = NCI Yeast Anticancer Drug Screen. Data for the rad50 strain (AID 155);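 also: 0% = growth of vehicle-only cultures of the same strain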; details: S. cerevisiae rad50 strain growth inhibition; at 50.0 µM; hits give high values
# Method in brief: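 Readout: growth inhibition relative to vehicle-treated cultures. Compound exposure was carried out in a genetically defined yeast strain deficient in DNA damage repair.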
# [2] = NCI Yeast Anticancer Drug Screen. Data for the mec2-1 strain (AID 157); details: S. cerevisiae mec2-1 strain, at 50.0 µM, hits give high values
# Method in brief: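 mec2-1 yeast strain, carrying an alteration in DNA damage repair or cell cycle control, was exposed to compounds; growth inhibition was measured relative to vehicle-treated controls.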
# [3] = NCI Yeast Anticancer Drug Screen. Data for the sgs1 mgt1 strain (AID 161);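 also: 0% = growth of cultures given vehicle only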; details: S. cerevisiae sgs1 mgt1 strain, at 50.0 µM, hits give high values
# Method in brief: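 Growth of a repair-deficient yeast mutant was monitored after compound treatment and expressed as inhibition relative to vehicle-treated cultures.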
# [4] = NCI Yeast Anticancer Drug Screen. Data for the cln2 rad14 strain (AID 165);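 also: 0% = growth equal to vehicle treated cultures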; details: S. cerevisiae cln2 rad14 strain, at 50.0 µM, hits give high values
# Method in brief: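 Yeast carrying cln2 and rad14 alterations (cell cycle control and DNA damage repair) were exposed to compounds. Growth inhibition was measured against vehicle-treated controls.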
# [5] = NCI Yeast Anticancer Drug Screen. Data for the bub3 strain (AID 167); details: S. cerevisiae bub3 mutant strain, at 50.0 µM, hits give high values
# Method in brief: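 Readout: yeast growth inhibition, expressed relative to vehicle-only wells. The test organism is a mutant strain from a panel with lesions in DNA repair or checkpoint genes.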
# [6] = NCI Yeast Anticancer Drug Screen. Data for the mlh1 rad18 strain (AID 175); details: S. cerevisiae mlh1 rad18 strain growth inhibition; at 50.0 µM; hits give high values
# Method in brief: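 Growth inhibition of the yeast strain was measured after compound exposure and expressed relative to vehicle-treated controls. The strain carries defined defects in DNA damage repair.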
SMILES,growth inhibition [1],growth inhibition [2],growth inhibition [3],growth inhibition [4],growth inhibition [5],growth inhibition [6]
O=C(CC/C(CC(=O)c1ccc(Cl)cc1)=N\O)Nc1cccc(Cl)c1,-31.9%,-2.4%,-6.45%,-3.85%,0.7%,-11.6%
C=CC1CC[N-]CC1.[Cl][Cu][Cl],6.4%,-1.9%,2.75%,-7.6%,-14.6%,6.35%
Cc1nnc2c3[nH]c4ccccc4c3c(Cl)nn12,-3.3%,-7.25%,3.55%,-52.2%,-10.8%,-11.1%
O=c1c2c(-c3ccccc3)c3ccccc3nc2cnn1-c1ccccc1,-18.4%,-11%,-18.4%,-18.4%,-24.9%,-14.2%
CCC(/C=N/Nc1ccc([N+](=O)[O-])cc1[N+](=O)[O-])(CC)CC,-2.85%,-8.75%,-6.25%,0.25%,-2.85%,6.8%
CCC(Nc1ccccc1)C(=O)O (centres undefined),-4.45%,-13.7%,-8.9%,-16.9%,-8.7%,4.15%
COc1cccc(/C=N\N=C\c2cccc(OC)c2O)c1O,2.65%,2.7%,-11.4%,-7.05%,26.6%,33.9%
CCOC(=O)CCC(NC(=O)c1ccc(NC)c([N+](=O)[O-])c1)C(=O)OCC (centres undefined),58.9%,-1.9%,11.4%,18.8%,4%,0.8%
CNC(=O)OC(COC)CN1CCN(c2ccccc2C)CC1 (centres undefined),-25.8%,-47.8%,-10.6%,-1.25%,-8.3%,-6.5%
CCOP(=O)(OCC)/C(C#N)=C/c1ccc(N(C)C)cc1,16.3%,-9.2%,12.4%,9.8%,-13.9%,5.8%
CC1=NN(c2nc(N)nc(CN3CCOCC3)n2)C(C)(C)C1,30.1%,3.5%,17.4%,20.6%,5.75%,-2.05%
CC(=O)OC1CCC2(C)C(CCC3C2CCC2(C)C(C(C)=O)CCC32)C1 (centres undefined),4.25%,-9.05%,2.35%,-11.9%,10.4%,14.9%
O=S(=O)(Cc1cccs1)c1ncc(Br)cn1,9.25%,10.1%,7.9%,7.5%,11.8%,7.8%
Cc1ccc(S(=O)(=O)OCC2C(COS(=O)(=O)c3ccc(C)cc3)C3C=CC2C32CC2)cc1 (centres undefined),-5.5%,-7.9%,27.9%,77.7% (active),91% (active),5.25%
CCCCC(CC)CCC(O)CC(C)C (centres undefined),-10.2%,-11.3%,14.6%,10.8%,13.8%,5.25%
COc1ccc2cc1Oc1cc3c(cc1OC)CC[N+](C)(C)C3Cc1ccc(cc1)Oc1c(OC)c(OC)cc3c1C(C2)[N+](C)(C)CC3 (centres undefined),-29.4%,-16.4%,-46.2%,10.8%,-22.9%,-19.3%
O=c1cc[nH]c2c(Cl)cccc12,-8.15%,-20.9%,-5.05%,0.95%,2%,-2.9%
CCOc1ccccc1NC(=O)Nc1cccc2ccccc12,-3.5%,3.75%,3.65%,-22.3%,-6.8%,-15.4%
CN(CCOc1ccccc1)Cc1ccccc1,33.1%,7.15%,50.7%,31.3%,40.1%,34.4%
CCCCOc1ccc(/C=C/C(=O)OCC(CC)CCCC)cc1 (centres undefined),-10.2%,-6.2%,12.4%,-63.4%,12.2%,-9.05%

SMILES,growth inhibition [1],growth inhibition [2],growth inhibition [3],growth inhibition [4],growth inhibition [5],growth inhibition [6]
COC(=O)N/N=C/c1ccccc1Cl,4.55%,-31%,-18.6%,-64.8%,-12.5%,-12.2%
CCCCCC(=O)O,-20.2%,-7.1%,-42.1%,26.9%,-38.9%,16.8%
NC(=O)C1CC(I)C2CC1C(=O)O2 (centres undefined),1.45%,-4.3%,-4.45%,4.3%,0.35%,-6.5%
OCC(CN1CCCCC1)(CN1CCCCC1)CN1CCCCC1,-47.8%,-68.7%,-14.6%,-7.05%,-5.2%,-32.4%
CN(C)B(B(N(C)C)N(C)C)N(C)C,13.7%,17.4%,35.6%,22.4%,13.8%,34.8%
C=C(Nc1ccc([N+](=O)[O-])cc1[N+](=O)[O-])c1c/c(=N\NC(N)=S)c2ccccc2o1,25.1%,-16%,-3.85%,15.6%,16.4%,6.45%
C=C1CN2CCc3c([nH]c4ccccc34)C2CC1CC(=O)N(C)C (centres undefined),-33.5%,-26.7%,-24.4%,-1.15%,-32%,-9.65%
COc1ccc2nc3cc(Cl)ccc3c(C=O)c2c1,-0.15%,7.65%,5.75%,-35.8%,-4.3%,-2.25%
COC(=O)c1c2c(cc3nc4ccccc4nc13)OCO2,26.4%,9.75%,12.8%,-1.8%,16.9%,21.6%
C[N+](C)(C)CCCOC1=Nc2ccccc2O/C1=C/c1ccccc1,-52.2%,2.1%,-6.3%,-27.4%,-4.1%,18.5%
COc1cc(OC)cc(N2CCC(c3c(N)nc(N)nc3Cl)CC2)c1,-4.1%,10.1%,-8.65%,-2.25%,15.2%,-18.3%
COc1cc(CNc2nc3ccccc3nc2C(=O)O)cc(OC)c1OC,10.3%,3.05%,-8.75%,5.1%,-2.15%,-0.4%
Cc1cc2c3c(nc2c2cc[nH]c(C)c12)CCCC3,88.2% (active),92% (active),92% (active),91.7% (active),90.8% (active),91% (active)
O=c1c2c([nH]n1-c1ccccc1)-c1ccccc1CS2,40.2%,15.9%,37.8%,9.55%,40.6%,28.9%
CN(C)c1ccc2c(SCC(=O)OCC(=O)C3(O)CCC4C5CCC6=CC(=O)C=CC6(C)C5C(O)CC43C)c3ccc(N(C)C)cc3nc2c1 (centres undefined),42.6%,45.4%,57.2%,60%,42.2%,60.9%
CCOC(=O)C(N=Cc1ccc([N+](=O)[O-])cc1)C(O)c1ccc([N+](=O)[O-])cc1 (centres undefined),9.55%,5.15%,1.8%,14.9%,2.2%,7.75%
CCOC(=O)NNC(N)=O,-2.8%,-19.2%,-18%,-22.1%,1.8%,-10.5%
Cc1ccc(Nc2c3ccccc3nc3ccccc23)cc1,97.9% (active),88.5% (active),93.8% (active),91.1% (active),88.2% (active),97.1% (active)
COC(=O)C1CSC(C)(C)N1 (centres undefined),10.6%,-8.55%,-1.5%,-0.95%,-7.35%,4.35%
